Shown are actives, neighbours in structure and some others; about 2.8% of the full set was active somewhere.
EWS-Fli inh – blocks EWS/Fli oncoprotein-driven transcription; AID 651661; inhibition, % at 12.6 µM; 350,000 tested, 0.67% active; A673 NR0B1-luciferase reporter, viability-normalised;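 active = mean inhibition of at least 50% after viability correction, with every replicate also passing that limit; inconclusive = mean reaches 50% but only one of two replicates passes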;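 also: firefly luciferase signal divided by Alamar Blue viability fluorescence both relative to DMSO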
TROY NFkB inh – blocks TROY-dependent signaling in reporter cells | Q293 LMP1-TROYcd NF-kB luciferase reporter, 4 h | inhibition, % at 10 µM | 360,000 tested, 0.98% active;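 active = compounds whose plate-normalised and pattern-corrected inhibition of the luciferase reporter signal at the single screening dose is 50% or more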
TWEAK-Fn14 inh – blocks TWEAK-Fn14 interaction in a reporter cell assay; inhibition, % at 10 µM; 360,000 tested, 2% active; AID 1159606; TWEAK-stimulated Fn14 reporter cells, luciferase luminescence, 8 h; in the data active = inhibition above about 50%
PAX8 inh HTS – inhibitors of PAX8 transcriptional activity in RMG-I cells; 360,000 tested, 1.2% active; RMG-I TPO-luciferase reporter, SteadyGlo, 24 h; AID 652154; inhibition, % at 12.6 µM;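 active = mean replicate inhibition at least 60% with every replicate also reaching 60%; inconclusive = only one of the two criteria is met; inactive = mean below 60% and not all replicates reaching 60%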;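 also: luciferase light reporting Pax8 driven TPO promoter activity; plate controls were median of neutral control wells for no effect and mitoxantrone controls for full effect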
LGR2 antag – inhibitors of bursicon-induced Drosophila LGR2 receptor cAMP signaling; HEK293 LGR2, CRE-luciferase, bursicon-stimulated, 4 h; inhibition, % at 9.99 µM; 380,000 tested, 0.35% active;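 active = drop in luminescence signal, shown as inhibition above about 50% in the replicate tests, limit read from the data, passing the limit was not always enough; inconclusive = probably only some replicates passing the limit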;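 also: agonist challenge used bursicon conditioned medium at about half maximal strength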
Active calls of the source: *; ? = inconclusive; . = no result shown.

SMILES	EWS-Fli inh	TROY NFkB inh	TWEAK-Fn14 inh	PAX8 inh HTS	LGR2 antag
C[C@@H]1CN([C@H](C)CO)C(=O)Cc2cc(NC(=O)CCC(F)(F)F)ccc2O[C@H]1CN(C)Cc1ccc2c(c1)OCO2	-2	.	.	-36	4
Cc1ccc(/C=N/NC(=O)Cn2nnc(N)n2)o1	0	-1	87*	-19	6
O=C(NC1CCC1)[C@H]1[C@H](CO)[C@H]2Cn3c(cccc3=O)[C@H]2N1CC1CCOCC1	-9	.	.	.	15
c1ccc(COc2ccc(OCCN3CCCC3)cc2)cc1	.	-49	11	.	-17
C[C@@H]1CN([C@H](C)CO)C(=O)c2cccc(NS(=O)(=O)c3ccc(F)cc3)c2O[C@H]1CN(C)CC1CCCCC1	0	.	.	5	-14
CCOc1ccc(C(=O)N2CCCC(c3nc(-c4cccs4)no3)C2)cc1 (stereo unspecified)	-26	64*	63*	-43	0
Cc1ccc(S(=O)(=O)N2CC[C@@H]3[C@H]2c2cc(-c4ccc(C#N)cc4)ccc2N(C)[C@H]3CO)cc1	1	.	.	22	13
COc1ccc(N2CCN(c3ncnc4c3cnn4-c3ccc(C)cc3C)CC2)cc1	19	44	68*	.	5
O=C(c1ccccc1)N1CC(=O)N2[C@H](CO)[C@H](c3ccc(C#CC4CC4)cc3)[C@@H]2C1	-2	.	.	0	11
CCOC1=C2CN(S(=O)(=O)c3ccc(C)cc3)[C@H](c3cccc4ccccc34)C[C@H]2C(C#N)(C#N)C(C#N)(C#N)C1	.	1	16	.	.
Cc1cc(C)n(-c2nc(NCCCN(C)C)c3c4c(sc3n2)CCCC4)n1	11	-61	-14	7	.
Cc1ccc(-n2nnc(-c3nccn3C)n2)cc1	31	31	76*	22	?
O=c1cc(-c2ccccc2)[nH]c2cc(Cl)ccc12	59*	21	-8	15	.
COc1ccc(Nc2oc(COc3ccccc3F)nc2C#N)cc1	3	-31	57*	3	8
C[C@@H]1CN([C@H](C)CO)C(=O)c2cc(NC(=O)Cc3cn(C)c4ccccc34)ccc2O[C@@H]1CN(C)CC1CCCCC1	0	.	.	.	-4
Cc1occc1C(=O)N/N=C/C=C/c1ccc(N(C)C)cc1	.	7	-8	-160	-25
COc1ccccc1-n1cccc1C=O	4	90*	3	-1	8
CCOc1ccc(C(=O)Nc2cccc(C(=O)O)c2)cc1Cl	40	-52	35	51	76*
Cn1c(-c2ccccc2F)cc2onc(-c3ccccc3)c2c1=O	-103	66*	73*	-89	39
CC(C)n1cnc2c(Nc3ccc(F)c(Cl)c3)nc(NCCO)nc21	-30	15	21	20	.
C[C@@H]1CCCCO[C@@H](CN(C)S(=O)(=O)c2ccccc2)[C@H](C)CN([C@H](C)CO)C(=O)c2cc(NC(=O)Nc3ccc(F)cc3)ccc2O1	16	.	.	73*	14
Cc1ccc(S(=O)(=O)N(C)C[C@H]2Oc3ccc(NC(=O)Nc4ccc(F)cc4)cc3CC(=O)N([C@H](C)CO)C[C@@H]2C)cc1	-4	.	.	-9	10
Cc1cc(/C=C2/C(=O)NN(c3ccccc3)C2=O)c(C)n1-c1ccc(O)cc1	3	83*	88*	-63	45
Cc1ccc(S(=O)(=O)N(C)C[C@H]2OCCCC[C@H](C)Oc3ccc(NS(=O)(=O)c4ccc(F)cc4)cc3C(=O)N([C@@H](C)CO)C[C@H]2C)cc1	2	.	.	19	11
CC(=O)N(CN1C(=O)CCC1=O)c1ccc(Cl)c(Cl)c1	-17	58*	73*	17	-51
SMILES	EWS-Fli inh	TROY NFkB inh	TWEAK-Fn14 inh	PAX8 inh HTS	LGR2 antag
O=C(Nc1ccc(Cl)c(S(=O)(=O)N2CCOCC2)c1)c1ccc(OCC2CCCO2)cc1 (stereo unspecified)	.	77*	99*	.	.
C[C@@H]1CCCCO[C@H](CN(C)Cc2ccc(Cl)c(Cl)c2)[C@@H](C)CN([C@@H](C)CO)C(=O)c2cc(NC(=O)NC3CCCCC3)ccc2O1	-1	.	.	70*	41
COc1ccc(/C=C2\COc3ccccc3C2=O)c(OC)c1	-88	-55	17	-34	-50
N#C[C@H]1[C@H](c2ccc(C#Cc3ccccc3F)cc2)[C@@H](CO)N1C(=O)C1CC1	19	.	.	12	3
CCOC(=O)/C(=C\c1ccccc1)C(=O)c1cc(C(C)=O)c(Nc2ccccc2)s1	.	34	70*	.	.
COc1ccc(-c2nnc(Sc3nc4ccccc4o3)c3ccccc23)cc1	-2	-22	74*	.	-2
COc1ccc(-c2cnc3c(c2)C(=O)N([C@H](C)CO)C[C@@H](C)[C@H](CN(C)Cc2ccc(C(=O)O)cc2)O3)cc1	-8	.	.	21	-2
